For 26 molecules, Potency and activity change, negative = inhibition results are on record in PubChem BioAssay (NCATS).

Results filed as inconclusive are left out. Entries that show only a call come without a potency. Unmarked numbers belong to inactive results. Calls of active or inactive are those of the source. Calls follow the shape of the dose curve; as a rule, active = well fitted curve in the direction sought with a large enough effect; inconclusive = small, poorly fitted or top-dose-only effect, or another doubt; inactive = no such curve, though single readings can be large; an effect the other way counts as inactive or inconclusive.

Assay [1] addresses Calcium and integrin-binding protein 1 (Homo sapiens) (UniProt Q99828). Kind of assay: Primary qHTS for Identification of Calcium Integrin Binding Protein 1 (CIB1) Competitor (AID 1508620).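 Also: GST tagged CIB1 binding a fluorescein labelled alphaIIb integrin peptide tracer; top concentration of the series differs between compounds.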 The following applies: CIB1-GST / FITC-alphaIIb peptide fluorescence polarization; series mostly up to 57.7 µM. An outline of the steps:
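Fluorescence polarization competition: GST-tagged CIB1 (1 uM final) preincubated with compound 15 min at room temperature, then FITC-labelled alphaIIb peptide (100 nM final) added. After 15 min at room temperature, polarization read at Ex 480/Em 540.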

Assay [2] in a line: Primary qHTS for small molecule stabilizers of the endoplasmic reticulum resident proteome: Secreted ER Calcium Modulated Protein (SERCaMP) assay (AID 1508630). Also: potency is read from the fitted curve at half-maximal effect. The conditions noted are these: SH-SY5Y GLuc-SERCaMP (Gaussia luciferase released on ER calcium loss) secretion, thapsigargin, luminescence; series mostly up to 38.4 µM. The gist of the method:
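GLuc-SERCaMP-expressing SH-SY5Y cells, pretreated 16 h with compound, are challenged with thapsigargin to empty ER calcium stores; after 4 h, coelenterazine is added directly to the medium and luminescence is imaged.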
(In general: qHTS replaces the single test concentration by a dilution series.)

Chain of Calcium and integrin-binding protein 1 (Homo sapiens) (Q99828 whole entry, looked up): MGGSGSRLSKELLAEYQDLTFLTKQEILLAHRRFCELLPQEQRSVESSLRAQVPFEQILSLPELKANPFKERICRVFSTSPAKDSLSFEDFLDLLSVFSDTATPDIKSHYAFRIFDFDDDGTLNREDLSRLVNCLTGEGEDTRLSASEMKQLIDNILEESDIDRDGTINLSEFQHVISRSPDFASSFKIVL

Turning to `COc1cc2nc(-c3cc(F)ccc3O)nc(N[C@@H]3CNC[C@@H]3C(C)(C)O)c2cc1OC`, the Potency entry in assay [1] and in assay [2] was “inactive” in each case.
`CCOC(=O)[C@H](CCc1ccccc1)N[C@@H](C)C(=O)N1CCCC1C(=O)O` (some centres undefined): the Potency result in assay [1] was “inactive”.
Take `C#C[C@]1(O)CC[C@H]2[C@H]3CCc4cc(OC)ccc4[C@H]3CC[C@@]21C`: the Potency result in assay [1] and in assay [2] was “inactive” each time.
In the case of `CC(=O)N1CCN(c2ccc(OCc3nn(C)c(C)c3-c3cccc4c(CCCOc5cc(C)c(Cl)c(C)c5)c(C(=O)O)n(Cc5cccnc5)c34)cc2)CC1`, the Potency entry in assay [1] and in assay [2] was “inactive” throughout.
Turning to `C[C@@H]1[C@H](O)[C@@H](C)C=CC=CC=CC=CC=CC=CC=C[C@H](O[C@@H]2O[C@H](C)[C@H](O)[C@H](N)[C@@H]2O)C[C@@H]2O[C@](O)(C[C@@H](O)C[C@@H](O)[C@H](O)CC[C@@H](O)C[C@@H](O)CC(=O)O[C@H]1C)C[C@H](O)[C@@H]2C(=O)O`, the Potency result in assay [1] and in assay [2] was “inactive” each time.
Take `OCCn1cc(-c2ccc3c(c2)CCC3=NO)c(-c2ccncc2)n1`: the Potency entry in assay [1] and in assay [2] was “inactive” throughout.
On to `CO[C@H]1C=CO[C@@]2(C)Oc3c(C)c(O)c4c(O)c(c(C=NN5CCN(C)CC5)c(O)c4c3C2=O)NC(=O)C(C)=CC=C[C@H](C)[C@H](O)[C@@H](C)[C@@H](O)[C@@H](C)[C@H](OC(C)=O)[C@H]1C`, for which the activity change, negative = inhibition in assay [1] is -2.55% [at 12.4 µM].
For `CC(C)(C)c1[nH]cnc1C=c1[nH]c(=O)c(=Cc2ccccc2)[nH]c1=O`, the Potency entry in assay [1] and in assay [2] was “inactive” each time.
Consider `OC[C@H]1O[C@@H](Oc2ccc(O)cc2)[C@H](O)[C@@H](O)[C@H]1O`, for which the Potency result in assay [1] and in assay [2] was “inactive” in each case.
For the molecule `CC(C)c1onc(-c2c(Cl)cccc2Cl)c1COc1ccc(C=Cc2cccc(C(=O)O)c2)c(Cl)c1`, the Potency entry in assay [1] is “inactive”.
For the molecule `CCCCC(C=O)NC(=O)C(CC(C)C)NC(=O)OCc1ccccc1` (centres undefined), the Potency entry in assay [1] and in assay [2] was “inactive” throughout.
For the molecule `CCOC(=O)[C@H]1O[C@H]1C(=O)N[C@@H](CC(C)C)C(=O)NCCC(C)C`, the Potency entry in assay [1] and in assay [2] was “inactive” in each case.
As for `CNc1nc(-c2ccc3c(N)n[nH]c3c2)cc(N2C[C@@H](C(=O)NC3CCCCC3)CC[C@@H]2C)n1`, the Potency result in assay [1] and in assay [2] was “inactive” each time.
On to `N#CC(=C1Nc2ccccc2S1)c1ccnc(OCc2ccc(CN3CCOCC3)cc2)n1`, for which the Potency entry in assay [1] was “inactive”. Further, in assay [2], the Potency was 1490 nM (active).
For `CN(CC=CC#CC(C)(C)C)Cc1cccc2ccccc12`, in that order: “inactive” and “inactive”.
Take `CC(=O)OCC(=O)[C@@]1(O)CC[C@H]2[C@@H]3CCC4=CC(=O)C=C[C@]4(C)[C@@H]3[C@@H](O)C[C@@]21C`: the Potency result in assay [1] and in assay [2] was “inactive” throughout.
On to `C[C@H](CCC(=O)O)[C@H]1CC[C@H]2[C@H]3[C@@H](CC[C@]12C)[C@@]1(C)CC[C@@H](O)C[C@H]1C[C@@H]3O`, for which the Potency result in assay [1] and in assay [2] was “inactive” throughout.
On to `Cn1cc(-c2ccc3nnc(Sc4ccc5ncccc5c4)n3n2)cn1`, for which the Potency entry in assay [1] and in assay [2] was “inactive” throughout.
For the molecule `COc1ccc2ccc(=O)oc2c1CC=C(C)C`, the Potency entry in assay [1] and in assay [2] was “inactive” each time.
For `C[C@@H]1CC=CC=CC=CC=C[C@@H](O[C@@H]2O[C@H](C)[C@@H](O)[C@H](N)[C@H]2O)C[C@@H]2O[C@](O)(C[C@@H](O)C[C@@H]3O[C@@H]3C=CC(=O)O1)C[C@H](O)[C@@H]2C(=O)O`, the Potency result in assay [1] and in assay [2] was “inactive” in each case.
As for `COc1c(C)c2c(c(O)c1CC=C(C)CCC(=O)O)C(=O)OC2`, the Potency entry in assay [1] and in assay [2] was “inactive” in each case.
In the case of `CN[C@H]1[C@@H](O[C@@H]2[C@H](O[C@@H]3[C@@H](O)[C@@H](O)[C@@H](N=C(N)N)[C@@H](O)[C@@H]3N=C(N)N)O[C@H](C)[C@@]2(O)C=O)O[C@@H](CO)[C@@H](O)[C@H]1O`, the activity change, negative = inhibition in assay [1] was -2.24% [at 12.4 µM]. Further, the Potency entry in assay [2] is “inactive”.
On to `CC[C@H]1OC(=O)[C@H](C)[C@@H](O[C@H]2C[C@@](C)(OC)[C@@H](O)[C@H](C)O2)[C@H](C)[C@@H](O[C@@H]2O[C@H](C)C[C@H](N(C)C)[C@H]2O)[C@](C)(O)C[C@H](C)C(=NOCOCCOC)[C@H](C)[C@@H](O)[C@]1(C)O`, for which the Potency entry in assay [1] and in assay [2] was “inactive” throughout.
For the molecule `CC(=O)O[C@]1(C(C)=O)CC[C@H]2[C@@H]3C=C(Cl)C4=CC(=O)[C@@H]5C[C@H]5[C@]4(C)[C@@H]3CC[C@@]21C`, the Potency result in assay [1] and in assay [2] was “inactive” in each case.
In the case of `C[C@@H]1[C@H](C)CC[C@]2(C(=O)O)CC[C@]3(C)C(=CC[C@@H]4[C@@]5(C)CC[C@H](O)C(C)(C)[C@H]5CC[C@]43C)[C@@H]12`, the Potency entry in assay [1] and in assay [2] was “inactive” throughout.
As for `C[C@@H]1O[C@@H](O[C@H]2CC[C@@]3(C)[C@H](CC[C@@H]4[C@H]3C[C@@H](O)[C@]3(C)[C@@H](C5=CC(=O)OC5)CC[C@]43O)C2)C[C@H](O)[C@@H]1O[C@H]1C[C@H](O)[C@H](O[C@H]2C[C@H](O)[C@@H](O)[C@@H](C)O2)[C@H](C)O1` (stereo in doubt), the Potency result in assay [1] and in assay [2] was “inactive” throughout.
